Test results: the supplement of paper PMC4466140

Columns and labels:
Assay in all cases: SPOT peptide array binding signal intensity (averaged, normalized) (arbitrary units (background-subtracted, floor 0; scale differs between SH3 domains)); higher = stronger binding of the SH3 domain to the peptide
AgAbp1 = target: AgAbp1
Method in brief: (§1)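 Binding signal is given in arbitrary units that differ between domains and is the normalized, background-subtracted spot intensity averaged across replicates. Each GST-SH3 fusion from one of four yeast species was made in E. coli BL21(DE3), purified on glutathione Sepharose and incubated at 10 μg/ml overnight at 4°C on cellulose-bound synthetic 15-mer peptides in which cysteines were replaced by serines. Detection used anti-GST antibody, an HRP anti-mouse secondary and luminol, followed by imaging and Genespotter quantification.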

AgBbc1 = target: AgBbc1
Method in brief: as §1

AgBem1-D1 = target: AgBem1-D1
Method in brief: as §1

AgBzz1-D1 = target: AgBzz1-D1
Method in brief: as §1

AgBzz1-D2 = target: AgBzz1-D2
Method in brief: as §1

AgCyk3 = target: AgCyk3
Method in brief: as §1

AgFus1 = target: AgFus1
Method in brief: as §1

AgHof1 = target: AgHof1
Method in brief: as §1

AgHse1 = target: AgHse1
Method in brief: as §1

AgLsb1 = target: AgLsb1
Method in brief: as §1

AgLsb4 = target: AgLsb4
Method in brief: as §1

AgMyo5 = target: AgMyo5
Method in brief: as §1

AgNbp2 = target: AgNbp2
Method in brief: as §1

AgRvs167 = target: AgRvs167
Method in brief: as §1

AgSho1 = target: AgSho1
Method in brief: as §1

AgSla1-D1-D2 = target: AgSla1-D1-D2
Method in brief: as §1

AgSla1-D3 = target: AgSla1-D3
Method in brief: as §1

CaAbp1-D1 = target: CaAbp1-D1
Method in brief: as §1

CaAbp1-D2 = target: CaAbp1-D2
Method in brief: as §1

CaBbc1 = target: CaBbc1
Method in brief: as §1

CaBem1-D1 = target: CaBem1-D1
Method in brief: as §1

CaBzz1-D1 = target: CaBzz1-D1
Method in brief: as §1

CaBzz1-D2 = target: CaBzz1-D2
Method in brief: as §1

CaCyk3 = target: CaCyk3
Method in brief: as §1

CaFus1 = target: CaFus1
Method in brief: as §1

CaHof1 = target: CaHof1
Method in brief: as §1

CaHse1 = target: CaHse1
Method in brief: as §1

CaLsb1 = target: CaLsb1
Method in brief: as §1

CaLsb4 = target: CaLsb4
Method in brief: as §1

CaMyo5 = target: CaMyo5
Method in brief: as §1

CaNbp2 = target: CaNbp2
Method in brief: as §1

CaRvs167 = target: CaRvs167
Method in brief: as §1

CaRvs167-3 = target: CaRvs167-3
Method in brief: as §1

CaSho1 = target: CaSho1
Method in brief: as §1

CaSla1-D1-D2 = target: CaSla1-D1-D2
Method in brief: as §1

CaSla1-D3 = target: CaSla1-D3
Method in brief: as §1

ScAbp1 = target: ScAbp1
Method in brief: as §1

ScBbc1 = target: ScBbc1
Method in brief: as §1

ScBem1-D1 = target: ScBem1-D1
Method in brief: as §1

ScBzz1-D1 = target: ScBzz1-D1
Method in brief: as §1

ScBzz1-D2 = target: ScBzz1-D2
Method in brief: as §1

ScCyk3 = target: ScCyk3
Method in brief: as §1

ScFus1 = target: ScFus1
Method in brief: as §1

ScHof1 = target: ScHof1
Method in brief: as §1

ScHse1 = target: ScHse1
Method in brief: as §1

ScLsb1 = target: ScLsb1
Method in brief: as §1

ScLsb2 = target: ScLsb2
Method in brief: as §1

ScLsb3 = target: ScLsb3
Method in brief: as §1

ScLsb4 = target: ScLsb4
Method in brief: as §1

ScMyo3 = target: ScMyo3
Method in brief: as §1

ScMyo5 = target: ScMyo5
Method in brief: as §1

ScNbp2 = target: ScNbp2
Method in brief: as §1

ScPex13 = target: ScPex13
Method in brief: as §1

ScRvs167 = target: ScRvs167
Method in brief: as §1

ScSho1 = target: ScSho1
Method in brief: as §1

ScSla1-D1-D2 = target: ScSla1-D1-D2
Method in brief: as §1

ScSla1-D3 = target: ScSla1-D3
Method in brief: as §1

SpAbp1-D1 = target: SpAbp1-D1
Method in brief: as §1

SpBbc1 = target: SpBbc1
Method in brief: as §1

SpBzz1-D1 = target: SpBzz1-D1
Method in brief: as §1

SpBzz1-D2 = target: SpBzz1-D2
Method in brief: as §1

SpCyk3 = target: SpCyk3
Method in brief: as §1

SpHof1 = target: SpHof1
Method in brief: as §1

SpHof1-2 = target: SpHof1-2
Method in brief: as §1

SpHof1-3 = target: SpHof1-3
Method in brief: as §1

SpHse1 = target: SpHse1
Method in brief: as §1

SpLsb1 = target: SpLsb1
Method in brief: as §1

SpLsb4 = target: SpLsb4
Method in brief: as §1

SpMyo1 = target: SpMyo1
Method in brief: as §1

SpNbp2 = target: SpNbp2
Method in brief: as §1

SpPex13 = target: SpPex13
Method in brief: as §1

SpRvs167 = target: SpRvs167
Method in brief: as §1

SpSla1-D1-D2 = target: SpSla1-D1-D2
Method in brief: as §1

SpSla1-D3 = target: SpSla1-D3
Method in brief: as §1

## ERPKRRAPPPVPKKP
AgAbp1
  SPOT peptide array binding signal intensity: 1360
AgBbc1
  SPOT peptide array binding signal intensity: 936
AgBem1-D1
  SPOT peptide array binding signal intensity: 86.5
AgBzz1-D1
  SPOT peptide array binding signal intensity: 1350
AgBzz1-D2
  SPOT peptide array binding signal intensity: 1190
AgCyk3
  SPOT peptide array binding signal intensity: 2
AgFus1
  SPOT peptide array binding signal intensity: 3.5
AgHof1
  SPOT peptide array binding signal intensity: 124
AgHse1
  SPOT peptide array binding signal intensity: 22
AgLsb1
  SPOT peptide array binding signal intensity: 62.5
AgLsb4
  SPOT peptide array binding signal intensity: 25
AgMyo5
  SPOT peptide array binding signal intensity: 359
AgNbp2
  SPOT peptide array binding signal intensity: 292
AgRvs167
  SPOT peptide array binding signal intensity: 1.83
AgSho1
  SPOT peptide array binding signal intensity: 83
AgSla1-D1-D2
  SPOT peptide array binding signal intensity: 7
AgSla1-D3
  SPOT peptide array binding signal intensity: 140
CaAbp1-D1
  SPOT peptide array binding signal intensity: 1770
CaAbp1-D2
  SPOT peptide array binding signal intensity: 1480
CaBbc1
  SPOT peptide array binding signal intensity: 1090
CaBem1-D1
  SPOT peptide array binding signal intensity: 42.5
CaBzz1-D1
  SPOT peptide array binding signal intensity: 6780
CaBzz1-D2
  SPOT peptide array binding signal intensity: 3000
CaCyk3
  SPOT peptide array binding signal intensity: 29
CaFus1
  SPOT peptide array binding signal intensity: 30
CaHof1
  SPOT peptide array binding signal intensity: 0.5
CaHse1
  SPOT peptide array binding signal intensity: 24.8
CaLsb1
  SPOT peptide array binding signal intensity: ≤ 0
CaLsb4
  SPOT peptide array binding signal intensity: 243
CaMyo5
  SPOT peptide array binding signal intensity: 4.5
CaNbp2
  SPOT peptide array binding signal intensity: 814
CaRvs167
  SPOT peptide array binding signal intensity: 16.7
CaRvs167-3
  SPOT peptide array binding signal intensity: 0.75
CaSho1
  SPOT peptide array binding signal intensity: 6
CaSla1-D1-D2
  SPOT peptide array binding signal intensity: 2360
CaSla1-D3
  SPOT peptide array binding signal intensity: 698
ScAbp1
  SPOT peptide array binding signal intensity: 2010
ScBbc1
  SPOT peptide array binding signal intensity: 460
ScBem1-D1
  SPOT peptide array binding signal intensity: 4
ScBzz1-D1
  SPOT peptide array binding signal intensity: 2120
ScBzz1-D2
  SPOT peptide array binding signal intensity: 66
ScCyk3
  SPOT peptide array binding signal intensity: 2.5
ScFus1
  SPOT peptide array binding signal intensity: 6
ScHof1
  SPOT peptide array binding signal intensity: ≤ 0
ScHse1
  SPOT peptide array binding signal intensity: ≤ 0
ScLsb1
  SPOT peptide array binding signal intensity: 101
ScLsb2
  SPOT peptide array binding signal intensity: 70
ScLsb3
  SPOT peptide array binding signal intensity: 608
ScLsb4
  SPOT peptide array binding signal intensity: 10
ScMyo3
  SPOT peptide array binding signal intensity: 1180
ScMyo5
  SPOT peptide array binding signal intensity: 959
ScNbp2
  SPOT peptide array binding signal intensity: 577
ScPex13
  SPOT peptide array binding signal intensity: 257
ScRvs167
  SPOT peptide array binding signal intensity: 151
ScSho1
  SPOT peptide array binding signal intensity: 166
ScSla1-D1-D2
  SPOT peptide array binding signal intensity: 1960
ScSla1-D3
  SPOT peptide array binding signal intensity: 691
SpAbp1-D1
  SPOT peptide array binding signal intensity: 280
SpBbc1
  SPOT peptide array binding signal intensity: 76
SpBzz1-D1
  SPOT peptide array binding signal intensity: 1460
SpBzz1-D2
  SPOT peptide array binding signal intensity: 40.2
SpCyk3
  SPOT peptide array binding signal intensity: 1
SpHof1
  SPOT peptide array binding signal intensity: 112
SpHof1-2
  SPOT peptide array binding signal intensity: 12
SpHof1-3
  SPOT peptide array binding signal intensity: 122
SpHse1
  SPOT peptide array binding signal intensity: 43.2
SpLsb1
  SPOT peptide array binding signal intensity: 302
SpLsb4
  SPOT peptide array binding signal intensity: 489
SpMyo1
  SPOT peptide array binding signal intensity: 1100
SpNbp2
  SPOT peptide array binding signal intensity: 10
SpPex13
  SPOT peptide array binding signal intensity: 15
SpRvs167
  SPOT peptide array binding signal intensity: 175
SpSla1-D1-D2
  SPOT peptide array binding signal intensity: 215
SpSla1-D3
  SPOT peptide array binding signal intensity: ≤ 0
